HP1b chromo inh = HTS for Inhibitors of HP1-beta Chromodomain Interactions with Methylated Histone Tails; 390,000 compounds, 0.56% hits; Chromobox protein homolog 1 (Homo sapiens), P83916; AlphaScreen HP1-beta / biotin-H3K9me3 peptide binding; Potency, µM (highest dose often 114 µM), for the others: at the highest dose activity change, negative = inhibition, actives largely listed as inhibitors; further: nearly all actives have a fitted effect of over 70% in size
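HP1-beta protein (50 nM final) preincubated 30 min at room temperature with biotinylated H3(1-18)K9me3 peptide (50 nM) in PBS pH 7.4, 0.01% Tween-20, then compound added for 30 min. AlphaScreen streptavidin donor/nickel chelate acceptor beads (10 ug/mL final), 30 min dark, luminescence read.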
BAZ2B inh = qHTS Assay for Inhibitors of BAZ2B; Potency, µM (highest dose often 114 µM), for the others: top-dose activity change, negative = inhibition, usual class: inhibitors; AID 504333, 2011; AlphaScreen BAZ2B-H3K14Ac peptide displacement; 360,000 compounds, 4.4% hits; further: on the % scale 0 is the no-effect control and ±100 the full control effect; nearly all actives have a fitted effect of over 60% in size
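AlphaScreen displacement: compounds (up to 110uM) incubated 30 min at room temperature with a preformed 50 nM BAZ2B/50 nM biotinylated H3K14Ac peptide complex in PBS pH 7.4 with Tween-20. Donor and acceptor beads at 10 ug/mL final added, 20 min light-protected before reading.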
Sfp PPTase inh = qHTS Assay for Inhibitors of Bacillus subtilis Sfp phosphopantetheinyl transferase (PPTase). Biochemical Sfp PPTase activity, qHTS. Potency, µM, for the others: largest response in the series, negative = inhibition, actives largely listed as inhibitors. 4'-phosphopantetheinyl transferase ffp (Bacillus subtilis), Q9F4F7. 310,000 compounds, 3.5% hits;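 further: the enzyme is Sfp with the accession as filed and its product quenches rhodamine fluorescence; 0% = enzyme reaction without inhibitor and -100% = no enzyme wells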
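Reaction rates are the 30-min fluorescence difference (ex 525, em 598 nm) in wells containing 15 nM Sfp, 5 uM rhodamine-CoA and 12.5 uM BHQ-2-YbbR at pH 7.6 with 10 mM MgCl2.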
G9a inh = qHTS Assay for Inhibitors of Histone Lysine Methyltransferase G9a | Histone-lysine N-methyltransferase EHMT2 (Homo sapiens), Q96KQ7 | G9a H3K9 monomethylation, AlphaScreen, 2 h | Potency, µM (highest dose often 102 µM), for the others: top-dose activity, negative = inhibition, most hits filed as inhibitors | 350,000 compounds, 8.8% hits | AID 504332, 2011; further: on the % scale 0 is the no-effect control and ±100 the full control effect; nearly all actives have a fitted effect of over 75% in size
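Methyltransferase reactions run at room temperature for 2 h (20 nM enzyme, 500 nM biotin-H3K9 peptide, 20 uM SAM) after a 15 min compound preincubation; product detected by AlphaScreen beads and anti-H3K9me1 antibody.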
JMJD2A Tudor = qHTS Assay for Inhibitors of JMJD2A-Tudor Domain | Lysine-specific demethylase 4A (Homo sapiens), O75164 | AlphaScreen JMJD2A-Tudor / H3K4me3 peptide binding | Potency, µM (doses to about 114 µM), for inactives: top-dose activity change, negative = inhibition, most hits filed as inhibitors | 390,000 compounds, 4.4% hits; further: on the % scale 0 is the no-effect control and ±100 the full control effect; nearly all actives have a fitted effect of over 50% in size
PLK1 PBD inh = qHTS for Inhibitors of PLK1-PDB (polo-like kinase 1 - polo-box domain): Primary Screen. Plk1 PBD binding of FITC phosphopeptide, fluorescence polarization. Potency, µM, for inactives: max response, negative = inhibition, actives largely listed as inhibitors. 360,000 compounds, 2.8% hits. AID 720504, 2013; further: series mostly up to about 57 µM; on the % scale 0 is the no-effect control and ±100 the full control effect; nearly all actives have a fitted effect of over 65% in size
Starred values were filed as active, the others as inactive; ? = inconclusive; / = not tested or not shown; ! = repeats disagree; [ ] = another dose, or the depositor's remark. An excerpt weighted towards active compounds, which were near 12% of everything screened. The call rests on the fitted dose curve; in most records, active means well fitted curve in the direction sought with a large enough effect; inconclusive means small, poorly fitted or top-dose-only effect, or another doubt; inactive means no such curve, though single readings can be large; an effect the other way counts as inactive or inconclusive. Potency means the concentration at half of the fitted maximal effect.

SMILES	HP1b chromo inh	BAZ2B inh	Sfp PPTase inh	G9a inh	JMJD2A Tudor	PLK1 PBD inh
Cc1ccc(C(c2cc(Cl)c3cccnc3c2O)N2CCN(C)CC2)cc1 (centres undefined)	?	22µM*	35µM*	3.5µM*	45µM*	1.5µM*
O=P(O)(O)OP(=O)(O)O	/	/	15%	?	/	/
CC1=C(C(=O)N2CCOCC2)CC(CC(=O)NCC2CCCCC2)C(=O)N1CCC1=CCCCC1 (centres undefined)	/	/	/	/	/	-7%
CN(CCCn1ccc(NC(=O)OCc2ccccc2)nc1=O)CCc1ccccn1	/	/	/	/	/	7%
CCn1c2ccccc2c2cc(NC(=O)c3cc(C)on3)ccc21	30%	?	-1%	-31%	-8%	1%
O=C(COC(=O)C1c2ccccc2Oc2ccccc21)NC1CCS(=O)(=O)C1 (centres undefined)	0%	-7%	-9%	-13%[0.0925 µM]	-82%[57.1 µM]	12µM*
C=CCn1c(-c2cc(Cl)ccc2OC)n[nH]c1=S	8%	1%	0%	1.6µM*	7.9µM*	-15%
Cn1c(=O)n(C)c2cc(CNCc3ccc(F)cc3)ccc21	61%	-12%	/	-4%[59 µM]	-12%	/
CC(C1CCCC(=O)C1)[N+](=O)[O-] (centres undefined)	/	/	20%	/	/	/
COc1cc(C(NC(C)=O)NC(C)=O)ccc1OCc1ccccc1	50%	-9%	24%	-1%	4%	7%
CN1CC2(Cc3c1ccc1ccccc31)C(=O)OC(C)(C)OC2=O	41%	3%	-6%	?	15%[57.1 µM]	-16%
CC1CCN(C(=O)CCc2nnc3ccc(N4CCC5(CC4)OCCO5)nn23)CC1	43%	-3%[57.1 µM]	12%	6%	-21%	-8%
O=C(/C=C/c1ccc(OC2CSC2)cc1)c1ccccc1	-10%	-2%	-9%	16%	?	27µM*
Cc1ccc(Cn2c(C(C)NC(=O)c3ccccc3)nc3ccccc32)cc1 (centres undefined)	76%	17%	/	-1%[59 µM]	-15%	/
COc1ccc(C(=O)N/C(=C\c2cn(C)c3ccccc23)C(=O)NCCN2CCOCC2)cc1OC	43%	?	-21%	50µM*	21%	0%
CCCn1c(C2CCCN2c2nc(-c3ccc(C)cc3)cs2)nc2ccccc21 (centres undefined)	-11%	?	50µM*	40µM*	-28%	?
Cc1cc(-n2ccnc(NCCc3ccc(S(N)(=O)=O)cc3)c2=O)ccc1Br	-22%	-39%	/	-40%[59 µM]	?	/
COC(=O)c1ccc(/C=C(\C#N)c2ccccn2)cc1	51%	-5%	15%	-24%	-6%	-5%
CCCCC(O)(c1ccc(CC)cc1)C(CN1CCOCC1)c1ccccc1 (centres undefined)	52%	-3%	-21%	?	3%	2%
Cc1cc(C)c(C#N)c(=N)o1	-58%	/	14µM*	1.8µM*	79µM*	4.7µM*
COC(=O)c1ccc(-n2c(C)cc(C(=O)CSc3cccc[n+]3[O-])c2C)cc1	17%	-26%	11%	50µM*	-24%	-1%
CCC(CC)C(=O)NC1CC(=O)N(c2ccc3c(c2)OCCO3)C1 (centres undefined)	9%	-3%	/	3%[59 µM]	-3%	/
CCc1ccc2c(c1)C1(C(=O)N2)N2CCCC2C(C(=O)c2ccc3ccccc3c2)C12C(=O)Nc1ccccc12 (centres undefined)	-14%	?	0%	14µM*	-36%	14%
COc1ccc(OC)c(NC(=O)N2CC3CCCN3c3ccccc32)c1 (centres undefined)	?	20µM*	/	18µM*	40µM*	/
Cc1cc(N/N=C/c2ccc(N(C)C)cc2)nc(NCc2ccccc2)n1	-10%	13µM*	20µM*	-4%	?	6%
SMILES	HP1b chromo inh	BAZ2B inh	Sfp PPTase inh	G9a inh	JMJD2A Tudor	PLK1 PBD inh
CCOc1ccc(NS(=O)(=O)c2cc(C(=O)N3CCCC3)ccc2Cl)cc1	19%	-5%	/	15%	-10%	-5%
O=C[C@@H]1CCCN1C(=O)[C@@H]1CCCN1C(=O)OCc1ccccc1	/	/	56µM*	8.9µM*	/	/
CS(=O)(=O)c1cc(C(=O)O)cc(NCc2ccccc2)c1Oc1ccccc1	/	/	/	/	/	-8%
Cc1ccc(C(=O)N/C(=C/c2ccco2)C(=O)Nc2cccc(C(=O)O)c2)cc1	2%	22%	45µM*	/	79µM*	-20%
CCOC(=O)CCSc1nnc(-c2cccnc2)n1-c1ccccc1OC	22%	8%	11%	3%[12.7 µM]	-11%	-4%
C/C(=N\Nc1nc2ccccc2s1)c1ccc(Br)s1	-11%	?	9%	35µM*	?	-4%
CC(=O)c1ccc(N2CCN(S(=O)(=O)c3ccc4c5c3CC(=O)N5CC(C)S4)CC2)cc1 (centres undefined)	17%[57 µM]	-21%[57.1 µM]	-7%	45µM*	-18%	-8%
Cc1ccccc1OCC(=O)Nc1cc(S(=O)(=O)N2CCCCC2)ccc1N1CCN(C)CC1	-24%	-32%	-3%	-38%	?	2%
c1ccc(-c2cn3ccccc3n2)cc1	-6%	/	/	/	-8%	-7%
O=C(CCNC(=O)c1ccco1)Nc1ccc(Cl)cc1	-5%	0%	-3%	12%[0.0925 µM]	?	30µM*
CCn1c(/C=C/c2c[nH]c3ccccc23)nc2ccccc2c1=O	-3%	-5%	12%	2%	56µM*	21µM*
CC(=O)Nc1cccc2cccnc12	19%	/	/	/	-15%	/
COc1ccccc1N=c1c2c([N+](=O)[O-])cc([N+](=O)[O-])cc2n(O)n1-c1ccccc1OC	/	-12%	17%	0%	/	/
CC(=O)N1CCN(c2ccccc2NC(=O)c2ccc(Br)o2)CC1	13%	-4%	20%	-7%	2%	-8%
CCOc1ccc(NC(=NCc2ccc3c(c2)OCO3)SC2CC(=O)N(c3ccc(C(=O)O)cc3)C2=O)cc1 (centres undefined)	-9%	?	-15%	-4%[59 µM]	?	?
CC1(C)CC(=O)C2=C(C1)N(Cc1ccco1)C(=O)C2(NC(=O)c1ccc(Cl)cc1Cl)C(F)(F)F (centres undefined)	-18%	-37%	0%	-3%[12.7 µM]	-18%	3%
O=C(c1ccccc1)c1ccc(NCCCn2ccnc2)c([N+](=O)[O-])c1	?	40µM*	6%	-8%[2.33 µM]	40µM*	-2%

Screens from PubChem.
